Laboratory results reported in PMC7819943, “Rice protein-binding microarrays: a tool to detect cis-acting elements near promoter regions in rice”.
Over roughly 35,000 sequences, “fluorescence intensity (a.u.)” has its median near 10,000; the highest 2% begin near 52,000. The sample holds the highest values, similar sequences and a random draw of the others, so the mix is not that of the screen.

What follows are sequences tested against T1, OsWOX13 (Oryza sativa, UniProt Q5QMM3 1-267) (assay: protein-binding microarray (RPBM); PBS, 2% BSA, 51.3 ng/ul salmon testes DNA, 50 uM zinc acetate, 200 nM TF, 25 C, 1 h; high values mean tight binding). Conditions: protein: recombinant; tags: N-terminal polyhistidine and DsRed monomer fusion (pET32a); label: CyDye5-dUTP incorporated in the synthesized complementary strand; 3' TTTTT single-stranded linker to array surface; dsDNA, one strand shown.
T1 sequence: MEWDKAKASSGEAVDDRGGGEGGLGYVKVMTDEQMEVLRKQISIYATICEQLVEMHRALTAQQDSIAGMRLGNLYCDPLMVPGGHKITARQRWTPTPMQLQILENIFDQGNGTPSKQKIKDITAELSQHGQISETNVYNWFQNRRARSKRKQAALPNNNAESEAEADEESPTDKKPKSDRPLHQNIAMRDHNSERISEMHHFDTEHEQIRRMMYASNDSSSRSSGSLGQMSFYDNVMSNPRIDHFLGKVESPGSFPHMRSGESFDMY
Procedure, shortened: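 Binding signal is reported as fluorescence intensity per feature (arbitrary units) from an Axon 4000B scanner. Incubation used 200 nM of each Ni–NTA-purified, N-terminally polyhistidine- and DsRed-fused transcription factor from E. coli BL21-CodonPlus on a double-stranded custom Agilent array for 1 h at 25 °C, with 50 µM zinc acetate in the buffer, followed by washing.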

Sequence	binding signal
CAATTGTGAAATAATTAATTAAATTATCATTAAGCCCCAACGGAGTCACCTAGTGCAG	30300 fluorescence intensity (a.u.)
TAAAATTATCAAAATATTATATTATACACATAAGATTGTACGGAGTCACCTAGTGCAG	5140 fluorescence intensity (a.u.)
CATAAATTAATTTGTTCACGTCACATTATATACAGTTGTACGGAGTCACCTAGTGCAG	55000 fluorescence intensity (a.u.)
TCGATCTCCATTAATTATCCAACGACGACACGACGACGCACGGAGTCACCTAGTGCAG	5720 fluorescence intensity (a.u.)
CTAATTAATCCGTTATTAGCACATATGTGTTACTGTAGCACGGAGTCACCTAGTGCAG	12200 fluorescence intensity (a.u.)
ATAATTAGATTAAAATAGATTTTACCCGTTGCAATGCACGCGGAGTCACCTAGTGCAG	56200 fluorescence intensity (a.u.)
AAACAGTTTTCCCCAAAATTGATTGTAAATATACATATACCGGAGTCACCTAGTGCAG	14900 fluorescence intensity (a.u.)
CCGTGATTAGCGACATTGCTGTGTGCAACGTTTGTTCCTTCGGAGTCACCTAGTGCAG	37600 fluorescence intensity (a.u.)
TAAGTAATTGATTGGTAGCCAGCTTCTAACTTCTAGCTTACGGAGTCACCTAGTGCAG	63600 fluorescence intensity (a.u.)
ATTGATTTGATTGTATTCATAATCATACAATTATCTTAGCCGGAGTCACCTAGTGCAG	65200 fluorescence intensity (a.u.)
TAATTAAATTGTCATATCACTTCTTAACTTATTGGACTAACGGAGTCACCTAGTGCAG	5280 fluorescence intensity (a.u.)
AAGCAAATCTCTAGATAGATAGATAGATGGATGGATGGATCGGAGTCACCTAGTGCAG	10800 fluorescence intensity (a.u.)
TCGATAAATTGAGGAGACCAAAATTCACGAAATCAACATACGGAGTCACCTAGTGCAG	7550 fluorescence intensity (a.u.)
AGCTAGGTCAATCATGCATGCATGAATATGTGGCCGAGTTCGGAGTCACCTAGTGCAG	3270 fluorescence intensity (a.u.)
TTGAATCAATGACTGATCATTGCCCAGACTGCTATTTTCCCGGAGTCACCTAGTGCAG	7090 fluorescence intensity (a.u.)
TTATAATTGTAAATTTTACAAATTAGTCCTCACCTGTTCTCGGAGTCACCTAGTGCAG	53400 fluorescence intensity (a.u.)
AACTTGAAACAATTTGATTTTGACTAAAGTCAAAACGTCTCGGAGTCACCTAGTGCAG	4710 fluorescence intensity (a.u.)
TTAAGATAGAGGAAACATTGATTGTATGCATGCTATATATCGGAGTCACCTAGTGCAG	3750 fluorescence intensity (a.u.)
CTGTTCACACGGATTGATCATTGATGGATCCATGCTGATGCGGAGTCACCTAGTGCAG	9220 fluorescence intensity (a.u.)
CTGACAGGTATTATTGCTTGATATATTTTACTCACTTTACCGGAGTCACCTAGTGCAG	14800 fluorescence intensity (a.u.)
GCCTGATTAATTGATTAATTCTCCAGCTGCATCACATTGACGGAGTCACCTAGTGCAG	63700 fluorescence intensity (a.u.)
TGCTAATGGACTTATTACTTTTGCTTGCTTTAATTTTGCCCGGAGTCACCTAGTGCAG	14600 fluorescence intensity (a.u.)
GCTTAATTAGCTTGTATTTAGTTGGTTAATTTAGTGTTGTCGGAGTCACCTAGTGCAG	43600 fluorescence intensity (a.u.)

Sequence	binding signal
GCCTTAACTTTGTGATCATATCTTCATCTTCATTAGGCCTCGGAGTCACCTAGTGCAG	4300 fluorescence intensity (a.u.)
GTATGGATCACCTGATTAATTGGGCCGTCGTTCCATTCCCCGGAGTCACCTAGTGCAG	9310 fluorescence intensity (a.u.)
TCATTAATGATCTAATCACCAACTAAACTCCCTATCAATTCGGAGTCACCTAGTGCAG	18200 fluorescence intensity (a.u.)
AGTAATTAGTATGACCACCCTAATATACGGTAGTATGGTACGGAGTCACCTAGTGCAG	27200 fluorescence intensity (a.u.)
TACGGCTAATTATGGACTAATTAGACTCAAAAGATTCATGCGGAGTCACCTAGTGCAG	53800 fluorescence intensity (a.u.)
TGTAACAAACAGGCTGTAACGGCACCGTAATAAACCCAACCGGAGTCACCTAGTGCAG	6570 fluorescence intensity (a.u.)
ATTAAAATTATGAAATTTTAATGATTCATTAATCTCAAGACGGAGTCACCTAGTGCAG	14100 fluorescence intensity (a.u.)
TAGGAGATTATATTTAAATTAACTTTAAAGAGAAATCTTGCGGAGTCACCTAGTGCAG	11600 fluorescence intensity (a.u.)
ATTAAATTTGAAAATTTATTAAATTGTGCTGATAAGTCAACGGAGTCACCTAGTGCAG	14500 fluorescence intensity (a.u.)
CAATACATAACAGACAAATTATCAAAATAGATTAAAGTTTCGGAGTCACCTAGTGCAG	4710 fluorescence intensity (a.u.)
GTATATTTAATAATAAATCAACTCGCAATGAGACAAAATGCGGAGTCACCTAGTGCAG	4570 fluorescence intensity (a.u.)
TTTAATATTTATAATTAATGTCAAACATCAGATGTGATAGCGGAGTCACCTAGTGCAG	12700 fluorescence intensity (a.u.)
TAGTACTACTCATCACCAATCAGCTGCCACACATGCATGGCGGAGTCACCTAGTGCAG	5430 fluorescence intensity (a.u.)
TGGATAATTAAGCTCATGAGACGACAACGAACAATGAATGCGGAGTCACCTAGTGCAG	8610 fluorescence intensity (a.u.)
CTTATTAGCACATGATTAATTAATTATTAACTATTATAAACGGAGTCACCTAGTGCAG	19500 fluorescence intensity (a.u.)
TTTCTTAATTGTATTTCTATATGGACTTGATACCCTTCTTCGGAGTCACCTAGTGCAG	18900 fluorescence intensity (a.u.)
ATTCTTAAATTGTTTTAACTAATACTTAATCAGCCATGAACGGAGTCACCTAGTGCAG	7790 fluorescence intensity (a.u.)
AACTTATTCCAATTATCAAACTCCGCTGCTCAACCAGGCCCGGAGTCACCTAGTGCAG	5860 fluorescence intensity (a.u.)
TGTATGATTTATGTATAATTAGAGATATACAATCATATAACGGAGTCACCTAGTGCAG	16900 fluorescence intensity (a.u.)
TTCTAATCAAGCTTTCTGGTTAATTTCTCTATGAATTTAACGGAGTCACCTAGTGCAG	5250 fluorescence intensity (a.u.)
AGCCTAATTAATCCATAATTAACATATGTTTACTGTAGCACGGAGTCACCTAGTGCAG	53000 fluorescence intensity (a.u.)
TTTAATTGATAAATATTATCAATTATTAAACAGATAAGCGCGGAGTCACCTAGTGCAG	62800 fluorescence intensity (a.u.)
